Hits are enriched below; roughly 2.4% of the tested compounds scored in any of these assays.
Pol eta inh – blocks human DNA polymerase eta activity | Q9Y253 | recombinant Pol eta, fluorescent DNA replication assay | Potency, µM (series often up to 114 µM), for inactives: at the top dose activity change, negative = inhibition, hits mostly inhibitors | hit rate 1.2% among 390,000 | AID 588591; also: % is scaled to controls: 0 for no effect and ±100 for the full control effect
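Pol eta (10 nM) was preincubated with compounds for 15 min at room temperature, after which fluorescent replication substrate (50 nM final) was added to start the reaction. Fluorescence was read kinetically at 0 and 10 min.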
Pol iota inh – blocks human DNA polymerase iota activity; hit rate 1% among 390,000; Potency, µM (highest dose often 115 µM), for inactives: at the highest dose activity, negative = inhibition, hits mostly inhibitors; Q9UNA4; Pol iota fluorescent replication assay, 10 min
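Pol iota at 10 nM preincubated 15 min with compounds at room temperature; reaction started with fluorescent substrate, 50 nM final. Fluorescence read kinetically at 0 and 10 min; buffer-only wells as negative control.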
FEN1 inhibitor – human FEN1 inhibition; P39748; Potency, µM (titrated, usually from 114 µM), for inactives: at the highest dose activity change, negative = inhibition, actives largely listed as inhibitors; AID 588795; Recombinant FEN1 flap cleavage, fluorescence, 15 min; hit rate 0.35% among 390,000; also: % is scaled to controls: 0 for no effect and ±100 for the full control effect; nearly all actives have a fitted effect of over 65% in size
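Recombinant FEN1 (10 nM) was preincubated with pin-transferred compounds for 15 min at room temperature, then flap DNA substrate (50 nM final) was added. Plates were read at 0 and 15 min, and normalized concentration–response data were fitted to a four-parameter Hill equation.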
Pol beta inh – DNA polymerase beta (human) inhibition | P06746 | Pol beta primer extension/strand displacement, fluorescence kinetic | Potency, µM (top dose mostly 114 µM), without a hit: at the highest dose activity change, negative = inhibition, usual class: inhibitors | hit rate 1.3% among 340,000 | AID 485314; also: % is scaled to controls: 0 for no effect and ±100 for the full control effect
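Kinetic readout of DNA synthesis with strand displacement by Pol beta. Compound and 10 nM enzyme sit 15 min at room temperature; 50 nM substrate starts the reaction, read immediately and at 10 min.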
POLK inh – inhibitors of human DNA polymerase kappa; hit rate 0.53% among 400,000; purified Pol kappa, fluorescent DNA synthesis assay, 10 min; AID 588579; Q9UBT6; Potency, µM (doses to about 107 µM), without a hit: top-dose activity, negative = inhibition, actives largely listed as inhibitors; also: % is scaled to controls: 0 for no effect and ±100 for the full control effect
Target sequence (Q9UBT6 whole entry, looked up): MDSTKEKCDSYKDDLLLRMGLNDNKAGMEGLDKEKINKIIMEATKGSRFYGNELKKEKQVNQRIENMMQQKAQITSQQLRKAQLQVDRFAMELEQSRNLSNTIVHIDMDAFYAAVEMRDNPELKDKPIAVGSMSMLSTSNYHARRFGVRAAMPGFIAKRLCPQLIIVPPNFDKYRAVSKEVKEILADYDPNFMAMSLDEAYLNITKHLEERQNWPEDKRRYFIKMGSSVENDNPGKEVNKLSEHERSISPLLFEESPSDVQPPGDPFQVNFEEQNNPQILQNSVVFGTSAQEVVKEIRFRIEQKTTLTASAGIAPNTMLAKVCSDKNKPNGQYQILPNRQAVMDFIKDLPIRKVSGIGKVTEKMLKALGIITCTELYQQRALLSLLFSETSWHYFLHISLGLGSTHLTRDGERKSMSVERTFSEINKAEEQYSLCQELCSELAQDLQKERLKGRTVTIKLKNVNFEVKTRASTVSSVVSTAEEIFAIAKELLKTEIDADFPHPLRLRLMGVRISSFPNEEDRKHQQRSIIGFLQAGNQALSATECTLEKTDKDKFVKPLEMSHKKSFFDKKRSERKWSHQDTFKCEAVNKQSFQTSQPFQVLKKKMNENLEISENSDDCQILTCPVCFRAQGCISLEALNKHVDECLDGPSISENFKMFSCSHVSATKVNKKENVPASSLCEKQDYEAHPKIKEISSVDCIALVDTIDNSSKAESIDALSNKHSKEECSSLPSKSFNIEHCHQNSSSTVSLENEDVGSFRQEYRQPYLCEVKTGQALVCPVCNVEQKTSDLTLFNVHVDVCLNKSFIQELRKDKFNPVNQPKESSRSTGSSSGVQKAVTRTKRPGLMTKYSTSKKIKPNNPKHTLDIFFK
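10 nM Pol kappa was preincubated with compounds for 15 min at room temperature. Reaction started with 50 nM (final) substrate. Fluorescence read kinetically at 0 and 10 min.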
WRN inhibitor – blocks human WRN helicase; WRN helicase unwinding, fluorescent forked duplex, kinetic; Potency, µM (top dose mostly 114 µM), for inactives: top-dose activity change, negative = inhibition, actives largely listed as inhibitors; hit rate 0.46% among 360,000; AID 651768; also: % is scaled to controls: 0 for no effect and ±100 for the full control effect; nearly all actives have a fitted effect of over 55% in size
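Kinetic red-fluorescence monitoring (525/598 nm) tracks WRN helicase activity after 100 nM fluorophore-quencher forked duplex and 2 mM ATP are added to 20 nM enzyme pretreated 15 min at room temperature with compound.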
* = called active by the depositor; ? = inconclusive; / = no result shown; [ ] = dose if it differs, or a comment. Calls follow the shape of the dose curve; as a rule, active = well fitted curve in the direction sought with a large enough effect; inconclusive = small, poorly fitted or top-dose-only effect, or another doubt; inactive = no such curve, though single readings can be large; an effect the other way counts as inactive or inconclusive. Potency is read from the fitted curve at half-maximal effect.

SMILES | Pol eta inh | Pol iota inh | FEN1 inhibitor | Pol beta inh | POLK inh | WRN inhibitor
Cc1oc2ccc(O)c(CN3CCN(Cc4ccccc4)CC3)c2c1C(=O)Nc1ccccc1 | -7% | -16% | -7% | -20% | -7% | /
Cc1cccc(NC(=O)CSc2cn(CC(=O)N3CCOCC3)c3ccccc23)c1 | -25% | 20% | -1% | 1% | -9% | /
O=C(NCc1ccco1)c1cc2c(s1)CCCCC2 | -19% | ? | 6% | 28µM* | -19% | -13%
CCc1ccc(CNC(=O)CN2C(=O)CSc3ccc(S(=O)(=O)N4CCOCC4)cc32)cc1 | -1% | 15% | -2% | 34% | -9%[60.1 µM] | /
COc1cc2cc(Oc3ccc4ccc(=O)oc4c3)c(=O)oc2cc1OC(C)=O | ? | -6% | 17% | 0% | -17% | 2%
COc1cccc(C(=O)NC2CC3CCCC(C2)N3CC(=O)Nc2ccccc2)c1 (configuration not stated) | ? | ? | -12% | 40µM* | -6% | ?
CCS(=O)(=O)c1ccc(C=NNc2nc3ccccc3o2)cc1 | -8% | 8% | 2% | / | -9% | -12%
CCOc1ccc(C(=O)Nc2cc(NC(=O)c3ccco3)ccc2OC)cc1Br | -24% | -2% | 29% | -12% | -10%[60.1 µM] | /
NC(=O)c1ccsc1NC(=O)CSc1nnc2ccccn12 | ? | ? | 16% | 25µM* | -21% | -7%[11.6 µM]
COc1ccc(NC(=O)Cn2nnc(C(=O)NCCc3ccccc3)c2N)c(OC)c1 | 35µM* | ? | ? | -25% | -8% | -1%[11.6 µM]
COc1ccc([C@@H]2C=C(C(=O)O)O[C@H](OCCCCO)C2)cc1 | -19% | 24% | 14% | 15% | -4% | 3%
O=C(CC1c2ccccc2Oc2ccccc21)Nc1ccccc1F | -5% | 89µM* | -5% | -2% | -3% | -2%
CCCC[C@@H](C)/C=C(C)/C=C(\C)C(=O)NC1=C[C@@](O)(/C=C/C=C/C=C/C(=O)NC2=C(O)CCC2=O)[C@@H]2O[C@@H]2C1=O | / | / | / | / | 27µM* | /
O=C(Nc1cccnc1)c1cc2c(ccc3ccccc32)o1 | ? | 50µM* | -23% | 32µM* | ? | ?
Cc1nnc(SCC(=O)Nc2sccc2C(N)=O)s1 | -12% | ? | -14% | / | -13% | -6%
Oc1c(CN2CCOCC2)cc(CN2CCOCC2)c(O)c1O | ? | ? | ? | / | ? | 22µM*
O=C(NN=Cc1ccc(O)c(O)c1)c1ccccc1 | / | / | / | / | / | -18%
COc1cc(/C=C/C(=O)O)cc(S(=O)(=O)NCc2ccco2)c1OC | -15% | 84% | 9% | 2% | -3% | -1%
COc1ccc(OC)c(/C=C/c2ccc3ccccc3[n+]2C)c1 | / | 26% | 45µM* | / | -11% | /
COc1ccc(/C=N/NC(=O)c2ccccc2O)cc1Cn1cc([N+](=O)[O-])cn1 | 18% | -7% | -4% | 56µM* | -4% | -9%
Cc1ccc(-c2ccc(S(=O)(=O)Nc3cccnc3)cc2)cc1 | -21% | 54% | 2% | 50µM* | -6% | -7%
Cc1ccnc(NC(=O)CS(=O)(=O)c2ccccc2)c1 | -14% | 19% | -2% | 1% | -1% | 6%
O=C(O)c1ccc(N2Cc3ccccc3C2)cc1O | 5.6µM* | ? | ? | 45µM* | ? | -28%
O=C(NCCc1ccccc1)c1ccc2nc(-c3ccco3)c(-c3ccco3)nc2c1 | ? | ? | -15% | 7.9µM* | ? | ?
O=C1NC(Cc2ccccc2)C(=O)N1Cc1ccccc1 (configuration not stated) | -11% | 26% | -10% | / | -5% | 2%
SMILES | Pol eta inh | Pol iota inh | FEN1 inhibitor | Pol beta inh | POLK inh | WRN inhibitor
CNc1cccccc1=S | ? | 10µM* | -10% | 16µM* | 79µM* | -12%[11.6 µM]
COc1ccc(C(=O)COC(=O)/C=C/c2ccccc2)c(OC)c1 | 40µM* | 35µM* | -10% | / | 45µM* | -3%[11.6 µM]
COc1ccc(CCC(=O)N2CCN(S(=O)(=O)c3ccc(C)cc3)CC2)cc1 | -14% | -2% | 7% | / | 10% | -4%
COc1ccc(CNS(=O)(=O)c2ccc(N3CCCCS3(=O)=O)cc2)cc1 | -11% | -4% | -12% | -2% | -6%[60.1 µM] | /
CCCCCc1c2c(cc(O)c1C(=O)O)OC(=O)c1c(cc(OC)cc1C(=O)CCCC)O2 | 79µM* | ? | -22% | 50µM* | ? | ?
CN(C)c1ncnc2ccc(-c3cccc(C#N)c3)cc12 | / | / | / | / | -10%[60.1 µM] | /
COc1cc2nc(CCNCc3ccccc3)nc(NC3CCN(C)CC3)c2cc1OC | / | -3% | 45µM* | / | -10% | /
COc1cccc(OCc2nc3ccccc3n2CCOc2ccccc2)c1 | ? | -1% | -23% | 2% | -2% | /
Cc1cc(N2CCOCC2)c2c(N)cc(C)c(C)c2n1 | -3% | 7% | -9% | 0% | -2% | -3%
CC(C)(C)c1ccc(OCC(=O)NCc2ccco2)c(Br)c1 | 45µM* | ? | -5% | ? | -23% | -28%
COCCNC(=O)C1Nc2ccc(C(F)(F)F)cc2C2C=CCC12 (configuration not stated) | -20% | ? | -1% | / | -14% | 13%
O=C1C[C@@H](c2ccc(O)c(O)c2)Oc2cc(O[C@H]3O[C@@H](CO)[C@H](O)[C@@H](O)[C@@H]3O)cc(O)c21 | / | / | / | / | 21µM* | /
COc1ccc(CCC(=O)NCc2ccco2)cc1 | 20µM* | -53% | 20% | 40µM* | ? | ?
O=C(Nc1ccc(O)cc1C(=O)O)c1ccc2c(c1)C(=O)N(Cc1ccco1)C2=O | 40µM* | ? | ? | ? | -28% | ?
Cc1ccc(-c2cc(C(=O)N/N=C/C(Br)=C/c3ccccc3)n[nH]2)o1 | -5% | ? | -3% | 35µM* | ? | -11%[11.6 µM]
O=C(NCc1ccccc1)c1cc(C2CCCCN2C(=O)c2ccccc2)on1 (configuration not stated) | / | / | / | / | / | -1%
Cc1cc(O)c(C(C)C)cc1N=Cc1ccccc1[N+](=O)[O-] | -23% | 20µM* | -17% | / | -6% | -22%
O=C(O)C1CSC(c2ccncc2)N1 (configuration not stated) | 3% | 15% | -4% | -18% | -13% | -32%
CC[C@]12c3[nH]c4ccc(Cl)cc4c3CCN1C(=O)[C@@H](CC(=O)NCCCn1ccnc1)C[C@@H]2C(=O)N1CCN(C(=O)C2CC2)CC1 | -6% | 89µM* | -1% | / | 14% | -1%[11.6 µM]
COc1ccc(CCNc2ncnc3c2c(-c2ccccc2)cn3-c2ccc(F)cc2)cc1OC | -13% | -4% | -13% | -1% | -5%[60.1 µM] | /

Screens as filed in PubChem.
